In the library only some 11% were active in any assay of this set; here they are far more common.
HP1b binding inh: HTS for Inhibitors of HP1-beta Chromodomain Interactions with Methylated Histone Tails; AlphaScreen HP1-beta / biotin-H3K9me3 peptide binding; Potency, µM (highest dose often 114 µM), usual class: inhibitors; 0.56% of 390,000 active; Chromobox protein homolog 1 (Homo sapiens), P83916; note: nearly all actives have a fitted effect of over 70% in size
Target sequence (P83916 whole entry, looked up): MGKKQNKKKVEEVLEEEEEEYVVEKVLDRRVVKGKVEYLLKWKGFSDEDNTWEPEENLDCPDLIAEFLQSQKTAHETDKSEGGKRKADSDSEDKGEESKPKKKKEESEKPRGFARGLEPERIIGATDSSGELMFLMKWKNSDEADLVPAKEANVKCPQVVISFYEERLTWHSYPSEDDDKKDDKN
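Compound inhibition of the preformed complex between 50 nM HP1-beta and 50 nM biotinylated H3K9me3 peptide was read by AlphaScreen. Buffer was PBS pH 7.4 with 0.01% Tween-20. Incubations ran 30 min at room temperature, with 10 ug/mL donor/acceptor beads.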
JMJD2A Tudor: qHTS Assay for Inhibitors of JMJD2A-Tudor Domain. Lysine-specific demethylase 4A (Homo sapiens), O75164. AlphaScreen JMJD2A-Tudor / H3K4me3 peptide binding. Potency, µM (highest dose often 114 µM), hits mostly inhibitors. 4.4% of 390,000 active. AID 504339, 2011; note: nearly all actives have a fitted effect of over 50% in size
PLK1 PBD inh: qHTS for Inhibitors of PLK1-PDB (polo-like kinase 1 - polo-box domain): Primary Screen; Serine/threonine-protein kinase PLK1 (Homo sapiens), P53350; Plk1 PBD binding of FITC phosphopeptide, fluorescence polarization; Potency, µM, hits mostly inhibitors; 2.8% of 360,000 active; note: series mostly up to about 57 µM; nearly all actives have a fitted effect of over 65% in size
VDR inhibitor: Inhibitors of the vitamin D receptor (VDR): qHTS | Vitamin D3 receptor (Homo sapiens), P11473 | VDR-SRC2-3 peptide fluorescence polarization, 2 h | Potency, µM, actives largely listed as inhibitors | 0.93% of 400,000 active
Target sequence (P11473 whole entry, looked up): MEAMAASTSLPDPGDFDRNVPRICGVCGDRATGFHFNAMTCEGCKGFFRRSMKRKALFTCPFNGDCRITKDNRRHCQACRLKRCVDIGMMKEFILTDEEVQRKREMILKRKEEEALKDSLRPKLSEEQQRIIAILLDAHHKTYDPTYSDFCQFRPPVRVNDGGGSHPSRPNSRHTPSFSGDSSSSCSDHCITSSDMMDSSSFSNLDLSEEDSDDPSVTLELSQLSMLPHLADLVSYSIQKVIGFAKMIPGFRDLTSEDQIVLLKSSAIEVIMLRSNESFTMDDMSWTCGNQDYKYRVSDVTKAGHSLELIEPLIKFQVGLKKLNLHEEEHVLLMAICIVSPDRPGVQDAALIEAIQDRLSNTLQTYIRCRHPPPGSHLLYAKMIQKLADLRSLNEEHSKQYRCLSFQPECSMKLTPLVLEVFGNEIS
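The screen uses fluorescence polarization to detect compounds that interfere with recruitment of the SRC2-3 coactivator peptide to VDR; plates are read after 2 h at room temperature.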
BAZ2B block: qHTS Assay for Inhibitors of BAZ2B; AlphaScreen BAZ2B-H3K14Ac peptide displacement; Potency, µM (top dose mostly 114 µM), usual class: inhibitors; 4.4% of 360,000 active; note: nearly all actives have a fitted effect of over 60% in size
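Protein-peptide AlphaScreen: BAZ2B 50 nM, b-H3K14Ac 50 nM, 1x PBS pH 7.4 + 0.01% Tween-20. Preincubation 30 min RT; cpd 30 min RT (top 110 uM); beads 20 min RT, light-protected.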
G9a inh: qHTS Assay for Inhibitors of Histone Lysine Methyltransferase G9a; Histone-lysine N-methyltransferase EHMT2 (Homo sapiens), Q96KQ7; G9a H3K9 monomethylation, AlphaScreen, 2 h; Potency, µM (titrated, usually from 102 µM), hits mostly inhibitors; 8.8% of 350,000 active; note: nearly all actives have a fitted effect of over 75% in size
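Signal arises when biotinylated H3K9 peptide, once monomethylated, bridges streptavidin donor and antibody-captured acceptor beads. Enzyme at 20 nM was preincubated 15 min with test compounds; peptide 500 nM and SAM 20 uM then reacted for 2 h.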
Hits are given with their value; n = inactive; u = inconclusive; x = not tested or not shown; [ ] = remark or other dose. Calls come from the whole dose curve; as a rule, active = well fitted curve in the direction sought with a large enough effect; inconclusive = small, poorly fitted or top-dose-only effect, or another doubt; inactive = no such curve, though single readings can be large; an effect the other way counts as inactive or inconclusive.

SMILES	HP1b binding inh	JMJD2A Tudor	PLK1 PBD inh	VDR inhibitor	BAZ2B block	G9a inh
O=C(CCc1nc2ccccc2c(=O)[nH]1)Nc1cc(Cl)ccc1N1CCCC1	n	n	n	n	n	14µM
CC(=O)Nc1c(O)nc(SCC(=O)Nc2nnc(SCc3ccccc3)s2)[nH]c1=O	n	u	u	u	u	20µM
CC(C)(C)c1ccc2c(c1)C(=O)c1ccccc1C2=O	u	45µM	n	n	32µM	35µM
CCNC(=S)N=Nc1c(O)n(Cc2ccc(Cl)cc2)c2ccccc12	u	u	n	n	u	u
CC1C(=O)N2CCCc3cc(S(=O)(=O)N(C)c4ccccc4)cc1c32 (stereo unspecified)	n	n	n	n	56µM	x
CCN(CC)CCOc1ccc(-c2nc3cc(Cl)ccc3s2)cc1	x	x	x	n	x	n[12.7 µM]
COCC(C)n1c(C)cc(C(=O)CSc2ccc(NC(C)=O)cc2)c1C (stereo unspecified)	u	n	u	n	n	n[12.7 µM]
Cn1c(CCC(=O)O)nc2cc(S(=O)(=O)N3CCCCC3)ccc21	n	n	27µM	u	n	u
Cc1c(Br)c([N+](=O)[O-])nn1CC(=O)Nc1sc2c(c1C(=O)OC(C)C)CCCC2	n	n	19µM	n	n	u
CCN1C(=O)c2ccccc2S(=O)c2ccc(C(=O)NCc3ccc(OC)cc3)cc21 (stereo unspecified)	n	n	n	n	n	n
CCN(CC(=O)Nc1cc(Cl)ccc1C)C(=O)C1COc2ccccc2O1 (stereo unspecified)	n	n	n	n	n	n[12.7 µM]
Cc1ccccc1CSc1nc2cccnc2n1Cc1ccc(C(=O)NCCc2cccs2)cc1	n	n	x	n	n	u
CCOc1ccc(CNC(=O)CCC(=O)N2CC3CCCN3c3ccccc32)cc1 (stereo unspecified)	u	u	x	n	50.1µM	n
C=CCOC(=O)N[C@H](c1ccco1)C(C(C)=O)C(C)=O	x	x	x	n	x	x
CC(=O)C1=C(O)C(=O)OC1c1ccc(Cl)cc1 (stereo unspecified)	n	14µM	n	n	n	50µM
Brc1ccc(C2=Nn3cnnc3SC2)cc1	n	n	n	n	n	x
C#CCOCCOCCOCCNc1nc(N2CCN(C(=O)[C@H](CCCCN)n3cc(C(N)[C@H](C)CC)nn3)CC2)nc(N2CCN(C(=O)[C@H](CCC(=O)O)n3cc(C(N)[C@H](C)CC)nn3)CC2)n1 (stereo partly specified)	n	50µM	n	n	79µM	u
Cc1ccc(CNC(=O)CN2Cc3ccccc3C2=O)cc1	n	n	x	n	n	n
NCCCCCCCCCCNCCCN	x	x	x	n	x	x
COc1cc(OC)c2c(-c3ccccc3)cc(=O)oc2c1C(CCN1CCCC(C)C1)c1ccc(N(C)C)cc1 (stereo unspecified)	u	11.2µM	n	n	15.8µM	u
O=C(O)c1ccc(/C=N/Nc2ncc(C(F)(F)F)cc2Cl)cc1	n	n	n	n	n	32µM
CC(C)n1c(=S)[nH]c2ccccc21	n	79µM	25µM	n	n	u
CC1CCN(Cc2ccc(NC(=O)CC3Oc4ccccc4NC3=O)cc2)CC1 (stereo unspecified)	n	n	n	n	n	50.1µM
Cc1ccc(C)c(N2CCN(c3nc4ccccc4n4nnnc34)CC2)c1	n	n	x	n	n	n
COCc1cc(=O)[nH]c(=S)[nH]1	n	12.6µM	n	n	n	4.47µM
SMILES	HP1b binding inh	JMJD2A Tudor	PLK1 PBD inh	VDR inhibitor	BAZ2B block	G9a inh
Cc1cccc(OCC(=O)N(Cc2sccc2C)C2CCS(=O)(=O)C2)c1 (stereo unspecified)	n	n	x	n	n	n
Cn1c2c(c(=O)n(C)c1=O)C(CC(=O)Nc1ccccc1F)C(=O)N2 (stereo unspecified)	n	n	n	n	n	u
CCn1cc(-c2n[nH]c(=S)n2-c2ccc(C)cc2Br)c(=O)c2ccc(C)nc21	n	u	n	n	n	10µM
C/C(=N\Nc1nc(C(C)(C)C)cs1)c1ccccc1	n	u	n	n	u	71µM
[O-]/C(=C(\C(=S)NCCN1CCOCC1)[n+]1ccccc1)c1ccc(Cl)s1	n	n	n	n	u	25.1µM
COc1ccc(S(=O)(=O)N(C)C[C@H]2Oc3c(cccc3N(C)C)C(=O)N([C@H](C)CO)C[C@@H]2C)cc1	n	n	n	n	x	x
Cc1ccc2cc(CN(CCCN3CCOCC3)C(c3nnnn3Cc3ccco3)C(C)C)c(=O)[nH]c2c1C (stereo unspecified)	n	n	n	n	x	x
C=C(C)n1c(=O)n(Cc2ccccc2C)c2ccccc21	n	n	n	n	n	n
CCc1nc(N2CCCCC2)c2oc3ccccc3c2n1	n	n	n	n	n	n
Nc1cccn2c(-c3ccc(Cl)c(Cl)c3)cnc12	u	50µM	6µM	n	40µM	45µM
COc1ccc2[nH]cc(CCNc3ncncc3-c3ccoc3)c2c1	x	x	x	n	x	n[0.501 µM]
O=c1/c(=C/c2ccc(O)cc2)sc2n1CCCN=2	n	n	n	n	n	u
CCCN(N=Nc1cccc([N+](=O)[O-])c1)c1cccc([N+](=O)[O-])c1	n	u	n	n	u	32µM
Cc1occc1-c1nnc(SCC(=O)N(C)c2ccccc2)n1C	n	n	n	n	n	n[2.33 µM]
CCCN1C(=O)/C(=c2\sc3nc(=O)c(Cc4ccc(C)cc4)nn3c2=O)c2ccccc21	u	u	29.9µM	u	u	x
COC(=O)CC1Oc2ccc(F)cc2-n2cc(-c3ccc(Cl)cc3)nc21 (stereo unspecified)	n	n	x	n	n	n
CCOc1cc(/C=C2/C(=O)N(c3ccccc3)N=C2C)ccc1OC(=O)c1cccs1	n	u	2.12µM	u	50.1µM	39.8µM
COc1ccc(C2/C=C\CN(C(=O)C3CC3)C(C)C(=O)N2Cc2ccc(F)cc2)cc1 (stereo unspecified)	n	n	x	n	x	x
CCCCC(NC(=O)Cc1c(C)c2cc3c(C)c(C)oc3c(C)c2oc1=O)C(=O)O (stereo unspecified)	n	n	n	n	n	n
Cc1nc(C(F)(F)F)c(C(=O)N/N=C(\N)c2cccnc2)s1	n	28µM	n	n	79µM	n
O=C(CCCN1C(=O)/C(=C\c2ccccc2)SC1=S)N1CCOCC1	u	u	n	u	x	x
O=C1C(Cl)=C(NCCCO)C(=O)c2ccccc21	u	n	n	n	u	n[2.33 µM]
NC(=O)[C@H]1CC2(CC(c3cccc(NC(=O)COc4ccc(Cl)cc4)c3)=NO2)CN1C(=O)C(c1ccccc1)c1ccccc1 (stereo partly specified)	n	n	n	n	n	n
Cc1cc(NC(=O)CCC(=O)N(CC(=O)NCC2CCCO2)c2cccc(F)c2)no1 (stereo unspecified)	n	n	n	n	n	n
CCNC(=O)c1ccc(CSc2ccc(Cl)cc2)cc1	n	u	27µM	n	n	n
CCOc1cccc(/C=N/NC(=O)c2cccnc2)c1O	n	89.1µM	n	n	31.6µM	n
COC(=O)c1sccc1NC(=S)Nc1cccc(F)c1	n	n	n	n	n	x
Cc1ccc(/C=N/n2c(-c3ccccn3)n[nH]c2=S)o1	u	5.62µM	n	n	5.01µM	3.16µM
